From PubChem
Only some compounds are listed: those with a hit (about 7.4% of all), similar ones and a draw of the others.
SMN2 splice up: SMN2 splice variant enhancement. Potency, µM (doses to about 46.1 µM), inactives show at the highest dose activity change, positive = activation, actives largely listed as activators. AID 1458. HEK293 SMN2-luciferase splicing reporter, luminescence, 30-36 h. hit rate 2.8% among 210,000; also: % of control where 0% means no effect; nearly all actives have a fitted effect of over 55% in size
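qHTS luciferase splicing reporter: luminescence rises when SMN2 exon 7 is included in transfected HEK293 cells. Compound exposure lasted 30-36 h at 37C, with 4.5 mM final sodium butyrate as control, followed by a ONE-Glo read.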
Luc counter: Kinase-Glo luciferase inhibition (counter-screen) | hit rate 0.28% among 200,000 | Kinase-Glo luciferase, ATP luminescence, 8 min | Potency, µM (top dose mostly 38.3 µM), for the others: top-dose activity change, negative = inhibition, hits mostly inhibitors | AID 1379; also: % is scaled to controls: 0 for no effect and ±100 for the full control effect; nearly all actives have a fitted effect of over 60% in size
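Light output from Kinase-Glo luciferase with luciferin and 10 uM ATP in 50 mM imidazole pH 7.2, KCl, MgCl2, Tween 20, BSA; compound pin-delivered, 8-min ambient incubation, then luminescence read.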
NPC1 prom act: NPC1 promoter activation. Huh7 NPC1 promoter luciferase reporter, 24 h. Potency, µM (top dose mostly 9.22 µM), inactives show top-dose activation, usual class: activators. hit rate 2.4% among 320,000. AID 485313; also: % of control where 0% means no effect; nearly all actives have a fitted effect of over 60% in size
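NPC1 promoter–luciferase Huh7 cells; 24 h compound; luminescence.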
Rab9 promoter act: activators of Rab9 promoter; Huh7 Rab9 promoter-luciferase reporter, luminescence, 24 h; AID 485297; hit rate 2.8% among 320,000; Potency, µM (titrated, usually from 9.22 µM), for inactives: at the top dose activation, negative = inhibition, usual class: activators; also: % of control where 0% means no effect; nearly all actives have a fitted effect of over 60% in size
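Stable Rab9-luc Huh7, 1500 cells/well, 2 h settle; cmpd in DMSO, 24 h, 37 °C/5% CO2; luciferase reagent 10 min RT; luminescence.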
FLuc counter: firefly luciferase modulation, counter-screen for miR-21 project. P08659. hit rate 6.9% among 360,000. purified FLuc, Km substrates, luminescence inhibition. Potency, µM (series often up to 57.5 µM), for the others: top-dose activity change, negative = inhibition, usual class: inhibitors;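 also: plate controls were vehicle for no effect and reference inhibitor for full effect; nearly all actives have a fitted effect of over 55% in size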
Target sequence (P08659 whole entry, looked up): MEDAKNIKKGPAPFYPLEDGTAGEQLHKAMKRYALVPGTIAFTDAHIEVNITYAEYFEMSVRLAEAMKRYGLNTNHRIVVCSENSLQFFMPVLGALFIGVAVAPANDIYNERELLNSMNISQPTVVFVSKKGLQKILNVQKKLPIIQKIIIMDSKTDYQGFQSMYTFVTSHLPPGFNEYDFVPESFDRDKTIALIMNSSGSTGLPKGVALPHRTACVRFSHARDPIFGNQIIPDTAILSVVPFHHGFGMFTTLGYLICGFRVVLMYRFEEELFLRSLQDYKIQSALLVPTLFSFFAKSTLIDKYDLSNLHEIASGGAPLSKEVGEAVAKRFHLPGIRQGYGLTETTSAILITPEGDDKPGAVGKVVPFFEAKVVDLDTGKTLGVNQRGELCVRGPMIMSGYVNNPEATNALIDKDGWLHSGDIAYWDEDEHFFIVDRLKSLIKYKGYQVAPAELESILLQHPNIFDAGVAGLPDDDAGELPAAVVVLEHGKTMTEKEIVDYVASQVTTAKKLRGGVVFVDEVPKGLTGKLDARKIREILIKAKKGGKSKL
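Purified P. pyralis luciferase (10nM final) with 10uM D-luciferin and 10uM ATP (Km levels) in 50mM Tris acetate pH 7.5, 10mM Mg acetate, 0.01% Tween-20, 0.05% BSA; qHTS 6-point titration, ~60 µM downward; luminescence read.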
ELG1 genotox: genotoxicity induction in ELG1-luciferase HEK293T cells; HEK293T ELG1-luciferase reporter, luminescence, 16 h; Potency, µM (highest dose often 46 µM), for the others: top-dose activity change, positive = activation, hits mostly activators; hit rate 1.3% among 330,000; AID 504466; also: % of control where 0% means no effect; nearly all actives have a fitted effect of over 60% in size
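Genotoxic stress is detected as increased luminescence from luciferase-tagged ELG1 in HEK293T cells, measured with ONE-Glo after a 16 hr treatment at 37 °C.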
Starred values were filed as active, the others as inactive; ? = inconclusive; nt = not tested or not shown. Calls follow the shape of the dose curve; as a rule, active = well fitted curve in the direction sought with a large enough effect; inconclusive = small, poorly fitted or top-dose-only effect, or another doubt; inactive = no such curve, though single readings can be large; an effect the other way counts as inactive or inconclusive. Potency is read from the fitted curve at half-maximal effect.

SMILES	SMN2 splice up	Luc counter	NPC1 prom act	Rab9 promoter act	FLuc counter	ELG1 genotox
N#CCCn1c(=O)c(-c2cccs2)nc2cnc(OCc3ccccc3)nc21	9%	0%	nt	nt	nt	nt
O=C(O)c1ccc(/C=C/C(=O)c2ccc3c(c2)OCCCO3)cc1	nt	nt	?	?	0.076µM*	?
CCCCc1ccc(NC(=O)OC)cc1	-13%	1%	13%	15%	17µM*	8%
COC(=O)C(=Cc1ccc(-c2ccsc2C(=O)OC)o1)C(=O)OC	nt	nt	7%	21%	11µM*	-3%
COc1ccc(N(C(=O)c2cccc(C)c2)S(=O)(=O)c2ccc(C)cc2)cc1	-4%	nt	nt	nt	5%	nt
C=CC(C1=CC(=O)C(OC)=C(OC)C1=O)c1ccccc1 (stereo not given)	1%	-6%	nt	nt	nt	nt
CCOC(=O)c1ccc(NC(=O)CCc2c(C)nc3c(c(C)nn3C)c2C)cc1	1%	nt	nt	nt	-8%	nt
O=C(N/N=C/c1ccccn1)c1cc(-c2ccc3ccccc3c2)n[nH]1	4%	-3%	-2%	-4%	7.6µM*	-4%
O=C(COc1ccccc1)Nc1ccc(-c2nnc(-c3ccco3)o2)cc1	13µM*	2%	?	1.1µM*	1%	10%
CC(=O)Cc1nsc(NC(=O)c2ccc(-c3cccc(Cl)c3)o2)n1	20%	0%	2%	0%	11µM*	-2%
CN(C)/C=C1/Sc2ccccc2C1=O	8%	-5%	11%	-4%	?	-2%
Cc1ccc(N/C=C/C(=O)c2ccco2)c(O)c1	nt	nt	3.2µM*	1.8µM*	0.76µM*	3.7µM*
COc1cccc(CN(C)Cc2c(O)ccc3ccccc23)c1	nt	nt	3%	0%	11µM*	0%
c1ccc(-c2ccc(C3=Nn4c(nnc4-c4cc(-c5ccccc5)n[nH]4)SC3)cc2)cc1	-10%	-6%	14%	-10%	4.8µM*	-8%
CCn1c(=N)c(C(=O)NCC2CCCO2)cc2c(=O)n3cc(C)ccc3nc21 (stereo not given)	-6%	nt	nt	nt	-1%	nt
COc1ccc(CCN(/C=C2\Sc3ccccc3C2=O)C(C)=O)cc1OC	nt	nt	-5%	-3%	27µM*	0%
CCc1ccc(C2Sc3ccccc3NC3=C2C(=O)c2ccccc23)cc1 (stereo not given)	-79%	nt	nt	nt	11µM*	nt
O=c1oc2c(CN3CCCCC3)c(O)ccc2cc1-c1nc2ccccc2[nH]1	nt	-6%	25%	?	9.5µM*	?
Cc1nc(NCc2ccco2)c2c3c(sc2n1)CCC3	22µM*	-2%	-14%	14%	2%	1%
Cc1ccc(C)c(Cn2c(SCC(=O)N(C)Cc3ccccc3)nc3ccccc32)c1	nt	nt	nt	nt	5%	nt
COc1cc(SC)ccc1C(=O)NCC1CCCO1 (stereo not given)	1%	-4%	14%	3%	-1%	-2%
Cc1ccc(N2CCN(S(=O)(=O)c3ccc4oc(=O)c5ncn(C)c5c4c3)CC2)c(C)c1	nt	nt	nt	nt	1%	nt
Cn1cc(Br)c(C(=O)Nc2ncc(Br)s2)n1	4.5µM*	-11%	3.5µM*	2.5µM*	-16%	?
O=C(Nc1ccccc1C(=O)Nc1ccc(F)cc1)c1ccco1	nt	nt	-3%	-5%	?	-1%
COc1ccc(NC(=O)c2ccc3c(c2)OCO3)cc1	nt	nt	1.1µM*	0.63µM*	3.4µM*	5.2µM*
SMILES	SMN2 splice up	Luc counter	NPC1 prom act	Rab9 promoter act	FLuc counter	ELG1 genotox
CCCCOC(=O)c1ccc(NC(=O)Cc2coc3ccc(C(C)C)cc23)cc1	6%	nt	nt	nt	1%	nt
COc1ccccc1/C=N/NC(=O)c1cc2c(ccc3ccccc32)o1	nt	nt	1%	3%	19µM*	-5%
C=CCc1cccc2cc(-c3nc4ccc(C(=O)O)cc4[nH]3)c(=O)oc12	nt	nt	nt	nt	0.43µM*	nt
N/C(=N\OC(=O)c1cccnc1)c1ccc(Cl)cc1Cl	13%	1%	12%	?	?	?
COc1ccc(C(=O)NCC(c2cccs2)S(=O)(=O)c2ccc(F)c(C)c2)cc1 (stereo not given)	nt	nt	nt	nt	-11%	nt
Cc1ccc(CN/C=C/C(=O)c2ccc(Br)cc2)cc1	17%	-3%	20%	20%	17µM*	5%
CN(C)c1ncc2nc(-c3cc(F)cc(F)c3)c(=O)n(Cc3cccs3)c2n1	-12%	-5%	nt	nt	nt	nt
COC(=O)c1ccc(OC(=O)c2ccco2)cc1	1%	-1%	10%	-2%	?	2%
COc1ccc(/C(C)=N/N2CCCCC2)c(O)c1	nt	nt	5%	18%	9.5µM*	7%
O=C(NC(=O)c1ccccc1F)OCc1ccc(Cl)cc1Cl	nt	nt	8%	13%	12µM*	2%
O=C(O)c1ccc2nc(-c3cc4cc(F)ccc4oc3=O)[nH]c2c1	nt	nt	nt	nt	5.4µM*	nt
O=C(NC1CCCCCC1)c1ccc(CN2CCOCC2)cc1	?	-3%	3.2µM*	3.5µM*	17µM*	?
CCOc1ccc(NC(=O)c2cc(-c3ccc(C)c(F)c3)on2)c([N+](=O)[O-])c1	nt	nt	nt	nt	5%	nt
N/C(=N\OC(=O)CCC1CCCCC1)c1cccnc1	17%	-1%	11%	-4%	19µM*	10%
CN(C)S(=O)(=O)c1ccc(C(=O)Nc2nnc(SCC(=O)NCC3CCCO3)s2)cc1 (stereo not given)	nt	nt	2%	2%	-1%	5%
COc1cc(OC)c(NC(=O)CSCc2nc(-c3ccc(OC)c(OC)c3)no2)cc1Cl	nt	nt	nt	nt	6%	nt
Cc1cc(Cl)ccc1OCC(=O)N1CCN(c2ncccn2)CC1	-18%	1%	2%	-10%	-1%	-3%
Cc1cc(C(=O)N/N=C/c2c(C)nn(-c3ccccc3)c2Cl)n[nH]1	nt	nt	29%	?	7.6µM*	?
Cc1cccc(N/N=C/c2ccc(O)c(O)c2O)c1	nt	nt	-4%	-2%	?	-4%
Cc1cc(C)cc(NC2=C(c3ccccc3)C(=O)c3ccccc32)c1	-3%	nt	nt	nt	-13%	nt
COc1ccc(-n2nc3cc(C)c(N)cc3n2)cc1Cl	nt	nt	2.2µM*	2.8µM*	1.1µM*	?
COc1ccccc1NC(=O)CSc1nc2c(oc3ccccc32)c(=O)n1-c1ccc(C)cc1	-8%	nt	nt	nt	-9%	nt
